This note sets out measurements from PubChem BioAssay.

Test [1] can be described thus: inhibitors of TNFa-induced NFkB p65 translocation, primary screen, imaging, HUVEC, MLSMR starter and 10KST1 sets (AID 438;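 active means inhibition above 20% together with a positive visual image hit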;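 further: compound added about 3h40 before a 20 min TNFalpha stimulation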;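 on inhibition: signal is the nuclear over cytoplasmic p65 intensity ratio per well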). Conditions: HUVEC TNFa-induced p65 nuclear translocation; cell count: measured here: nuclei count (cytotoxicity indicator), at 2.08 µM; inhibition: at 2 µM, stronger effect = higher value, 0% TNFa-plus-vehicle, 100% no-TNFa wells.
Test [2] is described as follows: reduction of polyQ htt aggregates in cells – imaging, exon1htt(103Q)mCFP cells, high-content imaging, primary screen (AID 483;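 active means visual image review flags a hit and inhibition of aggregation exceeds 20%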;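 further: compound exposure lasted 3 days before fixation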;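 on nuclei count: percent of the per-plate median nuclei count of sample wells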). Conditions: exon1htt(103Q)mCFP cell line, aggregate imaging, at 2 µM; inhibition of aggregation: stronger effect = higher value; nuclei count: measured here: cell count, toxicity.
Test [3] can be described thus: endothelial E-selectin expression blockers – imaging, HUVEC, immunofluorescence, MLSMR starter and 10KST1 sets, primary screen (AID 487).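 On inhibition: signal is fraction of cell area covered by stained E-selectin grains.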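 On nuclei count: 100% = median nuclei count of all wells on the same plate.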 Particulars: HUVEC TNFalpha-induced E-selectin immunofluorescence imaging, at 2 µM; inhibition: stronger effect = higher value; nuclei count: measured here: cell number, toxicity.
For test [4], the target named is Voltage-gated potassium channel subunit beta-2 (Rattus norvegicus) (UniProt P62483). Description: inhibitors of rat Kvbeta2 reductase activity – biochemical, NADPH fluorescence, primary screen (AID 622;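 active means fluorescence slope higher than the sample average by over 3 SD, cut at about -0.22 in these data, passing the limit was not always enough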;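 further: slope of raw intensity against log time taken from 70 to 1610 s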). Conditions: recombinant KvBeta, 4-cyanobenzaldehyde reduction, at 10 µM, stronger effect = higher value.
Chain of Voltage-gated potassium channel subunit beta-2 (Rattus norvegicus) (P62483 whole entry, looked up): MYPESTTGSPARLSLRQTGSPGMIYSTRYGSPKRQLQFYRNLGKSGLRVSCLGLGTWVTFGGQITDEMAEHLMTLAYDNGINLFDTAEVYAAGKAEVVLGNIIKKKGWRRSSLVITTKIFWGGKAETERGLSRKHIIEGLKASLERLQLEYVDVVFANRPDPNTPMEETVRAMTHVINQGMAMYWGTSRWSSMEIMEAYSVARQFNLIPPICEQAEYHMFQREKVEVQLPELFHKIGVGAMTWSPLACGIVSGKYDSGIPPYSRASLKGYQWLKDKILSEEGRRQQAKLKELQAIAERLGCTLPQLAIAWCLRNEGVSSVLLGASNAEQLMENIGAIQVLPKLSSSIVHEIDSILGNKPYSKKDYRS
Test [5] shares this target. Briefly: enhancers of rat Kvbeta2 NADPH turnover – biochemical, NADPH fluorescence, primary screen (AID 623;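 active means NADPH fluorescence slope more negative than the mean of all samples by about 3 SD, 99.7% confidence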;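 further: fluorescence intensity change per second fitted from 20 to 320 s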). Particulars: Recombinant KvBeta, NADPH fluorescence decrease slope, 10 min; at 10 µM; stronger effect = lower value.
The target of test [6] is Alpha-2C adrenergic receptor (Homo sapiens) (UniProt P18825). Description: compounds altering alpha2C-coupled GIRK flux – cell-based, HEK293 alpha2C/GIRK1/2, thallium flux, primary screen (AID 624;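 active means fluorescence slope after compound addition differing from the mean of all screened samples at 99.7% confidence, in either direction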;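 further: slope of fluorescence ratio to pre-addition baseline per second over 15 to 24 s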). Particulars: thallium flux BTC fluorescence, at 10 µM, actives lie on both sides.
Chain of Alpha-2C adrenergic receptor (Homo sapiens) (P18825 whole entry, looked up): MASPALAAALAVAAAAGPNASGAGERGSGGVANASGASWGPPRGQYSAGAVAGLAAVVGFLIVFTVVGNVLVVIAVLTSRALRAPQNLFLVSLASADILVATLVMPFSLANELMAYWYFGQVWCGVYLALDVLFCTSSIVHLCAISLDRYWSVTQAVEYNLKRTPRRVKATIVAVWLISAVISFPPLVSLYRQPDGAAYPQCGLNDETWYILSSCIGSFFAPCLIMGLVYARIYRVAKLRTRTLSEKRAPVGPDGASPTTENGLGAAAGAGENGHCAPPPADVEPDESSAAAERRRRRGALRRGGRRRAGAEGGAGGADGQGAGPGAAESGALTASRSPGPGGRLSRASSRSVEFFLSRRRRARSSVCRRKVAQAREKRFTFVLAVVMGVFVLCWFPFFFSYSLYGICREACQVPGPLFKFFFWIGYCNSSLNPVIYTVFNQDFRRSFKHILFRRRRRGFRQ
The nature of test [7]: blockers of RIG-like receptor reporter activation – cell-based, Sendai virus stimulus, luciferase, 10K MLSCN set, TLR/RLR signaling modifier project, primary screen (AID 602276;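 active means inhibition at or above 50% at 10 µM; inactive means inhibition below 50%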;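 further: firefly luciferase from ISG56 promoter only with Renilla not read in this screen; 0% = Sendai virus plus DMSO and 100% = medium plus DMSO without virus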). Conditions: HEK293 RL24 IRF3 luciferase reporter, at 10 µM, stronger effect = higher value. In general terms: In a reporter assay the amount or activity of a reporter protein is the signal.
Test [8] can be described thus: TLR3 IRF3 reporter activation blockers – cell-based, poly I:C stimulus, luciferase, 10K MLSCN set, primary screen (AID 602277;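 active means inhibition of the reporter signal at or above 50%; inactive means inhibition below 50%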). Particulars: HEK293-TLR3 RL24 IRF3 luciferase reporter, at 10 µM, stronger effect = higher value.

Calls of active or inactive are those of the source.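 How the source made its calls, unless noted: active means visually confirmed hit in the image check and inhibition above 20%; inconclusive means visually confirmed hit but inhibition not above 20%; inactive means no visual hit in the image check.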

By inhibition is commonly meant the drop in the measured response relative to a control, in per cent. On to `O=C1C(C=NCCCn2ccnc2)=C(O)c2ccccc21`, for which the cell count in test [1] came to 422. Further, the inhibition in test [1] was 5.8% (inactive); in test [3], -50.8% (inactive); in test [7], 9.44% (inactive); in test [8] it was 37.1% (inactive). Besides, the inhibition of aggregation in test [2] was -8.1% (inactive). The figures for the nuclei count in test [2] and in test [3] were 104% and 113%, respectively. Also, the fluorescence slope in test [4] is -0.589 (inactive). The NADPH fluorescence slope in test [5] was -2.7e-05 (inactive). Besides, in test [6], the slope is 0.0063 (inactive).

Regarding `Oc1ccc(N2CCN(C(c3ccncc3)c3nnnn3C3CCCC3)CC2)cc1` (centres undefined), in test [1], the cell count was 661. Moreover, the inhibition was -18.3% (inactive) in test [1], -67.5% (inactive) in test [3], 17% (inactive) in test [7] and 26.3% (inactive) in test [8]. For the same compound, in test [2], the inhibition of aggregation is -5.2% (inactive). For the same compound, the nuclei count in test [2] worked out at 101%; in test [3], 115%. Further, the fluorescence slope in test [4] was -0.502 (inactive). For the same compound, in test [5], the NADPH fluorescence slope was -4.4e-05 (inactive). For the same compound, the slope in test [6] is 0.00598 (inactive).

For the compound `CCOC(=O)c1sc2nc(SCC(=O)NCc3ccco3)n(Cc3ccccc3)c(=O)c2c1C`, the cell count in test [1] amounted to 395. In addition, the inhibition in test [1] is -1.1% (inactive); in test [3] it was -22% (inactive); in test [7] it was 5.1% (inactive); in test [8] it was 21.4% (inactive). The inhibition of aggregation in test [2] is 0.8% (inactive). The nuclei count in test [2] worked out at 89.7%; in test [3] it was 99.6%. Further, in test [4], the fluorescence slope was -0.449 (inactive). Besides, the NADPH fluorescence slope in test [5] is -2.2e-05 (inactive). Moreover, in test [6], the slope is 0.00701 (inactive).

For `Cc1ccc(S(=O)(=O)N(CCO)c2cc3c(s2)CCCC3)cc1`, the cell count in test [1] was found to be 689. In addition, the inhibition in test [1] was -0.8% (inactive); in test [3], -151% (inactive); in test [7] it was 9.96% (inactive); in test [8], 21.8% (inactive). For the same compound, the inhibition of aggregation in test [2] was 20.5% (inactive). For the same compound, the figures for the nuclei count in test [2] and in test [3] were 73.1% and 117%, respectively. The fluorescence slope in test [4] is -0.404 (inactive). The NADPH fluorescence slope in test [5] was -2.1e-05 (inactive). Moreover, the slope in test [6] was 0.00447 (inactive).

Take `N#CC1=C(N)Oc2c(ccc3cccnc23)C1c1cccnc1` (centres undefined): the cell count in test [1] amounted to 749. Moreover, the inhibition was 7.3% (inactive) in test [1], -67.8% (inactive) in test [3], 47.8% (inactive) in test [7] and 45.8% (inactive) in test [8]. Moreover, the inhibition of aggregation in test [2] was 4.4% (inactive). Also, the figures for the nuclei count in test [2] and in test [3] were 89% and 130%, respectively. Further, the fluorescence slope in test [4] is -0.469 (inactive). For the same compound, the NADPH fluorescence slope in test [5] was -2e-05 (inactive). Further, the slope in test [6] is 0.0058 (inactive).

Turning to `COc1ccc(NC(=O)C(C)Oc2ccc(/C(C)=N\O)cc2)cc1` (centres undefined), the cell count in test [1] was 581. The inhibition in test [1] is 2.7% (inactive); in test [3] it was 24.1% (inactive); in test [7] it was 14.5% (inactive); in test [8], 19.2% (inactive). The inhibition of aggregation in test [2] is 13.8% (inactive). The nuclei count in test [2] turned out to be 114%; in test [3], 105%. Besides, the fluorescence slope in test [4] was -0.307 (inactive). Moreover, in test [5], the NADPH fluorescence slope is 3.7e-05 (inactive). For the same compound, the slope in test [6] was 0.00609 (inactive).

Regarding `Cc1ccc2c(c1)N(CC(=O)Nc1ccc3c(c1)OCCO3)C(=O)CO2`, the cell count in test [1] amounted to 362. Further, the inhibition in test [1] is -4.9% (inactive); in test [3] it was -6.2% (inactive); in test [7] it was 38.1% (inactive); in test [8], 99.4% (active). In addition, the inhibition of aggregation in test [2] was -2.2% (inactive). The nuclei count worked out at 84.3% in test [2] and 104% in test [3]. The fluorescence slope in test [4] is -0.293 (inactive). For the same compound, in test [5], the NADPH fluorescence slope was -5e-05 (inactive). In addition, the slope in test [6] is 0.0057 (inactive).

In the case of `CC(=O)NC(Cc1c[nH]c2ccccc12)C(=O)OCC(=O)Nc1cc(C)on1` (centres undefined), the cell count in test [1] was found to be 505. The inhibition in test [1] was 9.6% (inactive); in test [3], -0.6% (inactive); in test [7], -5.34% (inactive); in test [8], 8.03% (inactive). The inhibition of aggregation in test [2] is 0.7% (inactive). In addition, the figures for the nuclei count in test [2] and in test [3] were 110% and 97.6%, respectively. For the same compound, the fluorescence slope in test [4] was -0.376 (inactive). Besides, the NADPH fluorescence slope in test [5] was 1.5e-05 (inactive). Further, the slope in test [6] is 0.00598 (inactive).

`c1ccc(Oc2ccc(-n3cnnn3)cc2)cc1`: the cell count in test [1] came to 254. Further, the inhibition in test [1] is 1.5% (inactive); in test [3] it was -14% (inactive); in test [7], -11.3% (inactive); in test [8], 0.336% (inactive). The inhibition of aggregation in test [2] is -1.2% (inactive). Also, the nuclei count in test [2] is 66%; in test [3], 106%. In test [4], the fluorescence slope was -0.391 (inactive). Also, the NADPH fluorescence slope in test [5] is 9.8e-07 (inactive). Also, the slope in test [6] was 0.00429 (inactive).

With `CCOc1cccc(C(=O)N(Cc2ccco2)C2CCS(=O)(=O)C2)c1` (centres undefined), the cell count in test [1] was 609. For the same compound, the inhibition in test [1] is 9.6% (inactive); in test [3], -9.8% (inactive); in test [7] it was 11.5% (inactive); in test [8], 13.7% (inactive). In test [2], the inhibition of aggregation was 2.4% (inactive). Besides, the nuclei count in test [2] worked out at 107%; in test [3], 110%. For the same compound, the fluorescence slope in test [4] is -0.342 (inactive). For the same compound, the NADPH fluorescence slope in test [5] was -6.1e-05 (inactive). Also, the slope in test [6] was 0.00467 (inactive).

For `COc1ccc(OC)c(S(=O)(=O)N2CCC(C(=O)NCC3CCCO3)CC2)c1` (centres undefined), in test [1], the cell count is 268. Also, the inhibition is 1.3% (inactive) in test [1], -34.4% (inactive) in test [3], 14.9% (inactive) in test [7] and 20.2% (inactive) in test [8]. The inhibition of aggregation in test [2] was 10.7% (inactive). The nuclei count in test [2] came to 100%; in test [3], 115%. Moreover, the fluorescence slope in test [4] was -0.352 (inactive). For the same compound, the NADPH fluorescence slope in test [5] is 2.2e-05 (inactive). The slope in test [6] was 0.00611 (inactive).

For `CC1CC(NC(=O)c2cnc3n(c2=O)CCS3)CC(C)(C)C1` (centres undefined), in test [1], the cell count was determined as 626. For the same compound, the inhibition in test [1] is -2.3% (inactive); in test [3], -37.1% (inactive); in test [7], 16.9% (inactive); in test [8] it was 38.3% (inactive). For the same compound, in test [2], the inhibition of aggregation is -23.1% (inactive). In addition, the nuclei count in test [2] came out at 113%; in test [3], 112%. Further, the fluorescence slope in test [4] was -0.56 (inactive). Moreover, the NADPH fluorescence slope in test [5] was -4.4e-05 (inactive). For the same compound, in test [6], the slope is 0.00953 (inactive).

Turning to `Cc1cccc(C)c1OCc1nnc(SCC(=O)Nc2ccccc2F)o1`, the cell count in test [1] was 592. The inhibition in test [1] was -12% (inactive); in test [3], 4% (inactive); in test [7], 16.4% (inactive); in test [8], 25.4% (inactive). Besides, in test [2], the inhibition of aggregation was 21.8% (inactive). For the same compound, the nuclei count in test [2] is 67.2%; in test [3], 109%. Moreover, the fluorescence slope in test [4] is -0.558 (inactive). In test [5], the NADPH fluorescence slope was -3e-05 (inactive). The slope in test [6] was 0.00659 (inactive).

With `CCc1c(C)nc2ncnn2c1NCCc1ccc(OC)c(OC)c1`, the cell count in test [1] stood at 447. Also, the inhibition in test [1] was -1.6% (inactive); in test [3], 7.1% (inactive); in test [7], 8.69% (inactive); in test [8], -1.81% (inactive). For the same compound, the inhibition of aggregation in test [2] was -8% (inactive). Moreover, the values for the nuclei count in test [2] and in test [3] were 95.4% and 97.7%, respectively. Moreover, the fluorescence slope in test [4] is -0.323 (inactive). Further, the NADPH fluorescence slope in test [5] is -7.8e-05 (inactive). The slope in test [6] was 0.00477 (inactive).
